The panel holds about 79,000 compounds, 15% with a hit somewhere; the sample as a whole holds those more often. Values without a mark were called inactive. Calls of active or inactive are those of the source. No stated cut-off is given here; in the data, active means growth inhibition above about 70%; inactive means the rest.
What was measured:
[1] = NCI Yeast Anticancer Drug Screen. Data for the rad52 strain (AID 147);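 further: 0% = growth of vehicle-treated control cultures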; conditions: S. cerevisiae rad52 mutant growth inhibition, stronger effect = higher value
Summary of the method: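 Genetically altered yeast (DNA damage repair defect) treated with compound; inhibition calculated relative to vehicle.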

[2] = NCI Yeast Anticancer Drug Screen. Data for the wt1 strain (AID 149);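 further: 0% = growth of vehicle-treated wt1 cultures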; conditions: S. cerevisiae wt1 strain (SPY 50644) growth inhibition, stronger effect = higher value
Summary of the method: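 Compounds are added to wt1 yeast cultures. Growth is then measured. Inhibition is expressed relative to vehicle-treated controls.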

[3] = NCI Yeast Anticancer Drug Screen. Data for the rad50EPP+ strain (AID 151);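 further: 0% = growth of vehicle-treated control cultures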; conditions: S. cerevisiae rad50 mutant strain, stronger effect = higher value
Summary of the method: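 Strain rad50EPP+; compound exposure; % growth inhibition vs vehicle.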

[4] = NCI Yeast Anticancer Drug Screen. Data for the mgt1 strain (AID 153); conditions: S. cerevisiae mgt1 mutant growth inhibition, stronger effect = higher value
Summary of the method: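 Read-out: yeast growth inhibition vs vehicle control. Strain mgt1, drawn from a panel altered in DNA damage repair or cell cycle control.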

[5] = NCI Yeast Anticancer Drug Screen. Data for the rad50 strain (AID 155);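 further: 0% = growth of vehicle-only cultures of the same strain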; conditions: S. cerevisiae rad50 strain growth inhibition, stronger effect = higher value
Summary of the method: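 Inhibition values express reduced yeast growth in compound-treated cultures relative to vehicle-treated controls.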

[6] = NCI Yeast Anticancer Drug Screen. Data for the mec2-1 strain (AID 157); conditions: S. cerevisiae mec2-1 strain, stronger effect = higher value
Summary of the method: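 Cells of the genetically defined mec2-1 yeast strain are incubated with test compound. Inhibition of growth is calculated against vehicle-treated controls.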

[7] = NCI Yeast Anticancer Drug Screen. Data for the sgs1 mgt1 strain (AID 161);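 further: 0% = growth of cultures given vehicle only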; conditions: S. cerevisiae sgs1 mgt1 strain, stronger effect = higher value
Summary of the method: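 Mutant yeast exposed to compound; growth scored against vehicle-only wells.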

[8] = NCI Yeast Anticancer Drug Screen. Data for the CLN2oe strain (AID 163);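 further: 0% = growth of vehicle-only control cultures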; conditions: S. cerevisiae CLN2oe strain, stronger effect = higher value
Summary of the method: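 Strain altered in cell-cycle control, incubated with compound; growth compared to solvent-treated controls.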

[9] = NCI Yeast Anticancer Drug Screen. Data for the cln2 rad14 strain (AID 165);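 further: 0% = growth equal to vehicle treated cultures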; conditions: S. cerevisiae cln2 rad14 strain, stronger effect = higher value
Summary of the method: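 The screen exposed genetically defined yeast (cln2 rad14) to test compounds and scored growth inhibition relative to vehicle-treated controls.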

[10] = NCI Yeast Anticancer Drug Screen. Data for the bub3 strain (AID 167); conditions: S. cerevisiae bub3 mutant strain, stronger effect = higher value
Summary of the method: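 Steps: expose the mutant yeast strain to compound; grow alongside vehicle-treated cultures; measure growth; express inhibition against the vehicle cultures.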

[11] = NCI Yeast Anticancer Drug Screen. Data for the wt2 strain (AID 169);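 further: 0% = growth of vehicle-treated yeast cultures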; conditions: S. cerevisiae wt2 strain growth inhibition, stronger effect = higher value
Summary of the method: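 Steps: yeast strain treated with compound; growth recorded; inhibition calculated relative to cultures given vehicle alone.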

[12] = NCI Yeast Anticancer Drug Screen. Data for the mlh1 strain (AID 171);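 further: 0% = growth of vehicle-treated control cultures of the same strain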; conditions: S. cerevisiae mlh1 strain growth inhibition, stronger effect = higher value
Summary of the method: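 Yeast screen: mutant strain plus compound, growth scored against vehicle control wells.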

[13] = NCI Yeast Anticancer Drug Screen. Data for the sgs1 strain (AID 173);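 further: 0% = growth of vehicle-only control cultures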; conditions: S. cerevisiae sgs1 mutant, stronger effect = higher value
Summary of the method: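 Inhibition of yeast growth served as the measure. The mutant strain was treated with each compound, and growth was normalised to cultures receiving vehicle alone.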

[14] = NCI Yeast Anticancer Drug Screen. Data for the mlh1 rad18 strain (AID 175); conditions: S. cerevisiae mlh1 rad18 strain growth inhibition, stronger effect = higher value
Summary of the method: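 Compound-treated yeast growth, normalised to vehicle controls. Strain bears defined DNA repair mutations.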

[15] = NCI Yeast Anticancer Drug Screen. Data for the rad18 strain (AID 177); conditions: S. cerevisiae rad18 mutant growth inhibition, stronger effect = higher value
Summary of the method: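 Inhibition values reflect reduced yeast growth compared with vehicle-treated controls, using a strain engineered with a DNA damage repair defect.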

[16] = at 5.0 µM (retest, dose inferred, filed as 0.5)
[17] = at 50.0 µM (retest, dose inferred, filed as 5.0)

Which growth inhibition ([1]; at 1.2 µM) does the source give for `Cc1cc(N=C2C=CC(=[N+](C)C)C=C2)c(N)cc1N` here?
Its growth inhibition is -7%.

What about the growth inhibition ([1]; at 3.7 µM) of the same compound?
The growth inhibition was -9%.

What about the growth inhibition ([1]; at 11.0 µM) of the same compound?
Its growth inhibition is 15%.

And the growth inhibition ([1]; at 33.0 µM)?
The growth inhibition was 45%.

And the growth inhibition ([1]; at 100.0 µM)?
Its growth inhibition is 72% (active).

What about the growth inhibition ([2]; at 1.2 µM) of the same compound?
Its growth inhibition is 12%.

And the growth inhibition ([2]; at 3.7 µM)?
Its growth inhibition is 15%.

And the growth inhibition ([2]; at 11.0 µM)?
Its growth inhibition is 23%.

And the growth inhibition ([2]; at 33.0 µM)?
Its growth inhibition is 52%.

And the growth inhibition ([2]; at 100.0 µM)?
The growth inhibition was 75% (active).

And the growth inhibition ([3]; at 1.2 µM)?
The growth inhibition was -8%.

What about the growth inhibition ([3]; at 3.7 µM) of the same compound?
Its growth inhibition is -6%.

And the growth inhibition ([3]; at 11.0 µM)?
The growth inhibition was -5%.

What about the growth inhibition ([3]; at 33.0 µM) of the same compound?
Its growth inhibition is 9%.

And the growth inhibition ([3]; at 100.0 µM)?
Its growth inhibition is 47%.

What about the growth inhibition ([4]; at 1.2 µM) of the same compound?
The growth inhibition was 4%.

And the growth inhibition ([4]; at 3.7 µM)?
Its growth inhibition is 15%.

And the growth inhibition ([4]; at 11.0 µM)?
Its growth inhibition is 28%.

What about the growth inhibition ([4]; at 33.0 µM) of the same compound?
The growth inhibition was 52%.

What about the growth inhibition ([4]; at 100.0 µM) of the same compound?
Its growth inhibition is 75% (active).

And the growth inhibition ([5]; at 1.2 µM)?
The growth inhibition was -2%.

And the growth inhibition ([5]; at 3.7 µM)?
Its growth inhibition is 1%.

What about the growth inhibition [5, 16] of the same compound?
The growth inhibition was 54%.

And the growth inhibition ([5]; at 11.0 µM)?
The growth inhibition was 15%.

And the growth inhibition ([5]; at 33.0 µM)?
The growth inhibition was 52%.

And the growth inhibition [5, 17]?
Its growth inhibition is 61%.

And the growth inhibition ([5]; at 50.0 µM)?
Its growth inhibition is 46.4%.

And the growth inhibition ([5]; at 100.0 µM)?
Its growth inhibition is 71% (active).

And the growth inhibition ([6]; at 1.2 µM)?
The growth inhibition was -16%.

What about the growth inhibition ([6]; at 3.7 µM) of the same compound?
The growth inhibition was -13%.

What about the growth inhibition [6, 16] of the same compound?
The growth inhibition was 50%.

And the growth inhibition ([6]; at 11.0 µM)?
Its growth inhibition is -3%.

And the growth inhibition ([6]; at 33.0 µM)?
The growth inhibition was 23%.

What about the growth inhibition [6, 17] of the same compound?
Its growth inhibition is 70% (active).

What about the growth inhibition ([6]; at 50.0 µM) of the same compound?
The growth inhibition was 45.3%.

What about the growth inhibition ([6]; at 100.0 µM) of the same compound?
Its growth inhibition is 59%.

What about the growth inhibition [7, 16] of the same compound?
Its growth inhibition is -18%.

What about the growth inhibition [7, 17] of the same compound?
Its growth inhibition is 65%.

What about the growth inhibition ([7]; at 50.0 µM) of the same compound?
Its growth inhibition is 63.8%.

What about the growth inhibition ([8]; at 1.2 µM) of the same compound?
The growth inhibition was 35%.

And the growth inhibition ([8]; at 3.7 µM)?
The growth inhibition was 35%.

What about the growth inhibition ([8]; at 11.0 µM) of the same compound?
The growth inhibition was 32%.

What about the growth inhibition ([8]; at 33.0 µM) of the same compound?
The growth inhibition was 28%.

What about the growth inhibition ([8]; at 100.0 µM) of the same compound?
Its growth inhibition is 67%.

What about the growth inhibition [9, 16] of the same compound?
Its growth inhibition is 59%.

What about the growth inhibition [9, 17] of the same compound?
The growth inhibition was 57%.

What about the growth inhibition ([9]; at 50.0 µM) of the same compound?
The growth inhibition was 39.7%.

What about the growth inhibition ([10]; at 1.2 µM) of the same compound?
Its growth inhibition is 4%.

And the growth inhibition ([10]; at 3.7 µM)?
The growth inhibition was 7%.

And the growth inhibition [10, 16]?
The growth inhibition was 31%.

And the growth inhibition ([10]; at 11.0 µM)?
The growth inhibition was 34%.

What about the growth inhibition ([10]; at 33.0 µM) of the same compound?
The growth inhibition was 54%.

What about the growth inhibition [10, 17] of the same compound?
The growth inhibition was 21%.

What about the growth inhibition ([10]; at 50.0 µM) of the same compound?
The growth inhibition was 62.6%.

And the growth inhibition ([10]; at 100.0 µM)?
The growth inhibition was 75% (active).

And the growth inhibition ([11]; at 1.2 µM)?
Its growth inhibition is -9%.

And the growth inhibition ([11]; at 3.7 µM)?
The growth inhibition was 22%.

And the growth inhibition ([11]; at 11.0 µM)?
Its growth inhibition is -15%.

And the growth inhibition ([11]; at 33.0 µM)?
Its growth inhibition is 22%.

What about the growth inhibition ([11]; at 100.0 µM) of the same compound?
Its growth inhibition is 62%.

And the growth inhibition ([12]; at 1.2 µM)?
The growth inhibition was 1%.

What about the growth inhibition ([12]; at 3.7 µM) of the same compound?
Its growth inhibition is 2%.

And the growth inhibition ([12]; at 11.0 µM)?
Its growth inhibition is -2%.

And the growth inhibition ([12]; at 33.0 µM)?
Its growth inhibition is 31%.

And the growth inhibition ([12]; at 100.0 µM)?
The growth inhibition was 61%.

And the growth inhibition ([13]; at 1.2 µM)?
Its growth inhibition is -27%.

What about the growth inhibition ([13]; at 3.7 µM) of the same compound?
The growth inhibition was -25%.

What about the growth inhibition ([13]; at 11.0 µM) of the same compound?
Its growth inhibition is 1%.

What about the growth inhibition ([13]; at 33.0 µM) of the same compound?
Its growth inhibition is 33%.

And the growth inhibition ([13]; at 100.0 µM)?
The growth inhibition was 61%.

What about the growth inhibition [14, 16] of the same compound?
The growth inhibition was 28%.

And the growth inhibition [14, 17]?
Its growth inhibition is 56%.

What about the growth inhibition ([14]; at 50.0 µM) of the same compound?
Its growth inhibition is 53.5%.

And the growth inhibition ([15]; at 1.2 µM)?
Its growth inhibition is -2%.

And the growth inhibition ([15]; at 3.7 µM)?
The growth inhibition was -4%.

And the growth inhibition ([15]; at 11.0 µM)?
Its growth inhibition is 7%.

What about the growth inhibition ([15]; at 33.0 µM) of the same compound?
The growth inhibition was 21%.

What about the growth inhibition ([15]; at 100.0 µM) of the same compound?
The growth inhibition was 61%.

Reference: PubChem BioAssay (NCI)
